Here are results for 112 sequences from the supplement of paper PMC3334620.

Whole data set: some 33,000 sequences, median “E-score (-0.5 to 0.5)” near -0.054, cut for the highest 2% near 0.35. The sample as a whole holds a higher share of the highest values than the screen did.

For the assay, the target named is T1, Stb5 (UniProt P38699).
T1 sequence: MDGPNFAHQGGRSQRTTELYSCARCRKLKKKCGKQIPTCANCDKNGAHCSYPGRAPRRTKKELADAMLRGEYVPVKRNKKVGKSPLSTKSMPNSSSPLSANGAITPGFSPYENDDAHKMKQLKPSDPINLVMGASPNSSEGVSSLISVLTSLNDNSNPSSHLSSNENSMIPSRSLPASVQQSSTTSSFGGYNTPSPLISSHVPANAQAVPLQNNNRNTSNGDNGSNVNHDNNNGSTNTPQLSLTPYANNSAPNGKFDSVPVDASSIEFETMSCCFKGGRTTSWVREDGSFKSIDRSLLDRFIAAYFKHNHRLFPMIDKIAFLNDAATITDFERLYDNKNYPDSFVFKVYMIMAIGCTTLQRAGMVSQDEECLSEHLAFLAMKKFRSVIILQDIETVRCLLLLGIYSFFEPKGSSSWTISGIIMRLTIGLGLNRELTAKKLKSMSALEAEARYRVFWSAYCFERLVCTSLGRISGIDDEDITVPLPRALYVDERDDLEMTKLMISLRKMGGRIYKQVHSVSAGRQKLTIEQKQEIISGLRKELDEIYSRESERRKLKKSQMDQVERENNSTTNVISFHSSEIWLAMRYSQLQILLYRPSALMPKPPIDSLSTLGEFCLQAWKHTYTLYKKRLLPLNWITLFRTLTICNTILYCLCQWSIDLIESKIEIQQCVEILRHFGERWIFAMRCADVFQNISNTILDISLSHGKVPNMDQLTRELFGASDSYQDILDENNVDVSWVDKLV
In words: PBM E-score (8-mer binding enrichment) (E-score (-0.5 to 0.5)); higher = stronger / more preferred TF binding. The following applies: protein concentration: 200 nM; construct: GST-full length. The method in brief:
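Bound GST-tagged yeast transcription factors, applied at about 100-200 nM to double-stranded universal all-10-mer Agilent arrays, were detected with fluorescent anti-GST. Scans were normalised with masliner. A modified Wilcoxon-Mann-Whitney statistic, the E-score, was assigned to each ungapped eight-base word pooled with its reverse complement by the Universal PBM Analysis Suite.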
For AGCGGTTC, the “PBM E-score” value was 0.0808.

On to AGCGGAGC, for which the “PBM E-score” value stood at 0.31.

Turning to GCATGAGC, the “PBM E-score” value was determined as -0.0601.

CTCTTGTC: the “PBM E-score” value is -0.198.

For ACTCAAGG, the “PBM E-score” value is -0.223.

Take AGTCGTAC: the “PBM E-score” value was determined as -0.189.

With AAAGCCCG, the “PBM E-score” value stood at 0.457.

For the sequence AGCGGCCA, the “PBM E-score” value was 0.177.

For CCCCCCGA, the “PBM E-score” value is 0.14.

ACTGTGCT: the “PBM E-score” value was -0.241.

Regarding GACGCCGA, the “PBM E-score” value is 0.342.

With GCCCCCCC, the “PBM E-score” value was -0.161.

For CGGGAATA, the “PBM E-score” value is 0.456.

GACAACTA: the “PBM E-score” value was -0.06.

Consider GAGCCAGC, for which the “PBM E-score” value was 0.00015.

As for CGAGACTA, the “PBM E-score” value was -0.0587.

Take AAGACTAG: the “PBM E-score” value was -0.389.

On to AACCTCCT, for which the “PBM E-score” value is -0.234.

As to CTCTACCC, the “PBM E-score” value is -0.316.

ACCGACGA: the “PBM E-score” value is 0.354.

For the sequence ACGCCTAG, the “PBM E-score” value is -0.0889.

As to GATAGGTA, the “PBM E-score” value amounted to -0.0734.

As to ATGAAAAC, the “PBM E-score” value is 0.116.

Take AGTGCCAG: the “PBM E-score” value stood at -0.0267.

On to ATAAAGAG, for which the “PBM E-score” value came out at -0.0867.

On to ACAGAATC, for which the “PBM E-score” value came to -0.16.

As for GTCCGAGA, the “PBM E-score” value amounted to 0.184.

Regarding AGCCGCCG, the “PBM E-score” value was 0.215.

With CACCGCCC, the “PBM E-score” value came to 0.41.

As to AATTCTCG, the “PBM E-score” value was -0.186.

With CGACTAAC, the “PBM E-score” value was 0.00814.

Consider CAGCAGTC, for which the “PBM E-score” value was -0.115.

Take CTTCCCGA: the “PBM E-score” value was found to be 0.0298.

Consider CACCCCGA, for which the “PBM E-score” value is 0.325.

With GCTCTGAA, the “PBM E-score” value was -0.166.

In the case of GGGCCCTA, the “PBM E-score” value was -0.0134.

Regarding ACGGGGAT, the “PBM E-score” value turned out to be 0.415.

Regarding ATTATCTA, the “PBM E-score” value was -0.0957.

In the case of CTCCGGAC, the “PBM E-score” value was 0.381.

With CAGATCGG, the “PBM E-score” value is 0.29.

Consider GACCGGTA, for which the “PBM E-score” value amounted to 0.231.

Consider TATACTCA, for which the “PBM E-score” value came out at -0.245.

As to AAGCACCG, the “PBM E-score” value turned out to be 0.457.

CAGCAGGA: the “PBM E-score” value is -0.194.

Consider AGGAGACA, for which the “PBM E-score” value came out at -0.131.

On to ATACCGTA, for which the “PBM E-score” value is 0.259.

Regarding CACCGCTA, the “PBM E-score” value came out at 0.388.

As to AATTGCCG, the “PBM E-score” value stood at 0.354.

On to GTAGTAAC, for which the “PBM E-score” value was determined as 0.12.

Take GGTGTTAA: the “PBM E-score” value amounted to 0.447.

In the case of CCCTGGAG, the “PBM E-score” value is -0.234.

As for ACCGCGAT, the “PBM E-score” value amounted to 0.346.

CGGATTTA: the “PBM E-score” value was 0.452.

In the case of ATAATACG, the “PBM E-score” value was 0.153.

Regarding TGTAGCAA, the “PBM E-score” value is -0.0607.

In the case of CCGACGGA, the “PBM E-score” value turned out to be 0.394.

As for ACCGGACG, the “PBM E-score” value was found to be 0.329.

Consider AATCCGGG, for which the “PBM E-score” value was found to be 0.233.

GCAGACGC: the “PBM E-score” value came out at -0.0745.

As for CAAGTCCA, the “PBM E-score” value was -0.171.

As to CGGGCCGC, the “PBM E-score” value was 0.195.

As for ACAGACGT, the “PBM E-score” value is -0.141.

GCCACCGC: the “PBM E-score” value was 0.335.

For the sequence ATATCGGA, the “PBM E-score” value is 0.166.

Take GAAGCCAC: the “PBM E-score” value was 0.0166.

Turning to AGCGGATA, the “PBM E-score” value is 0.286.

In the case of CCCCGCAC, the “PBM E-score” value is 0.236.

CGGATTAA: the “PBM E-score” value was 0.231.

On to CTTACCGA, for which the “PBM E-score” value is 0.0867.

Turning to TAGCTTCA, the “PBM E-score” value stood at -0.214.

As for GCCAGCGC, the “PBM E-score” value came to -0.00309.

As to AACCTCCG, the “PBM E-score” value is 0.408.

For CCTCTATA, the “PBM E-score” value came to -0.232.

As for TAGGCCGA, the “PBM E-score” value was 0.125.

CCCGCCCA: the “PBM E-score” value is 0.258.

Turning to AGCGCCCG, the “PBM E-score” value was 0.198.

Turning to CGGCAATA, the “PBM E-score” value is 0.454.

Turning to CACGCTGG, the “PBM E-score” value worked out at -0.14.

Consider CCGTCTCC, for which the “PBM E-score” value is 0.22.

With CCTCCATC, the “PBM E-score” value is -0.18.

As for AGATTTTA, the “PBM E-score” value worked out at 0.0159.

Take CTATGCGC: the “PBM E-score” value is 0.116.

With GGAGCCAA, the “PBM E-score” value turned out to be 0.00764.

Turning to AACTCCGC, the “PBM E-score” value came to 0.438.

ATCGGTGG: the “PBM E-score” value is 0.276.

Turning to TGAGTTAA, the “PBM E-score” value was -0.155.

Take GCCTCACA: the “PBM E-score” value worked out at -0.212.

On to ATCCAAAT, for which the “PBM E-score” value is -0.103.

On to AATCGGTG, for which the “PBM E-score” value was determined as 0.405.

CGGATCCG: the “PBM E-score” value worked out at 0.124.

Turning to ATTATCCA, the “PBM E-score” value turned out to be -0.0234.

In the case of GCGACGGA, the “PBM E-score” value was found to be 0.283.

As to AAGTGCCG, the “PBM E-score” value came out at 0.409.

With AATTGAAA, the “PBM E-score” value was -0.198.

Take CACAAGCG: the “PBM E-score” value was -0.0542.

Regarding GGACGGGA, the “PBM E-score” value turned out to be 0.1.

Turning to CCGGGGTA, the “PBM E-score” value was determined as 0.268.

For CATCCGAC, the “PBM E-score” value is 0.288.

On to CTCCATAC, for which the “PBM E-score” value was -0.0338.

On to AGACCGAG, for which the “PBM E-score” value came out at 0.177.

Consider ACGGAGCC, for which the “PBM E-score” value is 0.263.

CCCGCCGA: the “PBM E-score” value amounted to 0.345.

With ACGGGTAG, the “PBM E-score” value turned out to be -0.0642.

On to CTGTGGCA, for which the “PBM E-score” value was found to be -0.279.

With CGCCAGTC, the “PBM E-score” value was 0.131.

Turning to GCCTAGTA, the “PBM E-score” value came out at -0.0419.

With CGGCATGA, the “PBM E-score” value came to 0.367.

In the case of AAATCCGA, the “PBM E-score” value is 0.332.

On to GATATCCA, for which the “PBM E-score” value is -0.16.

With ACGGTGTC, the “PBM E-score” value amounted to 0.408.

Consider CAGCAATA, for which the “PBM E-score” value was -0.0729.

Turning to AGAGGTAC, the “PBM E-score” value was -0.205.
